Screens deposited in PubChem by National Center for Advancing Translational Sciences (NCATS).
KB-V1 cytotox = KB-V1 MDR subline cytotoxicity | AID 1347076 | KB-V1 MDR cells viability, CellTiter-Glo, 72 h | Potency, µM (highest dose often 46.1 µM), hits mostly cytotoxic | 3.4% of 400,000 active; further: nearly all actives have a fitted effect of over 60% in size
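Cells of the MDR subline KB-V1 are plated, dosed with compound at multiple concentrations, and incubated 72 h at 37 degrees C; CellTiter-Glo is then added and luminescence read after 10 min.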
HT1080-NT tox = kills 2HG-producing HT-1080-NT fibrosarcoma cells. Potency, µM (titrated, usually from 46.1 µM), without a hit: at the top dose activity, negative = less viability, usual class: cytotoxic. AID 686970. HT-1080-NT fibrosarcoma viability, CellTiter-Glo ATP luminescence, 48 h. 1.6% of 360,000 active;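 further: NT is the 2HG producing partner of a matched IDH1 knockdown line; 0% = DMSO-treated cells and -100% = media-only wells without cells; nearly all actives have a fitted effect of over 55% in size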
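HT-1080-NT fibrosarcoma cells (2HG-overproducing), 750 cells/well in RPMI with 5% FBS, dosed after 2 h and incubated 48 h at 37C. CellTiter-Glo luminescence normalized to DMSO and no-cell wells; concentration-response curves fitted and classed.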
TDP1 cell CPT = growth inhibition of DT40 Tdp1-/-;hTDP1 cells with camptothecin (screen for TDP1 inhibitors) | chicken DT40 Tdp1-/-;hTDP1 cells + 20 nM CPT, ATP luminescence, 48 h | Potency, µM (series often up to 46.2 µM), inactives show at the top dose activity change, negative = growth inhibition, most hits filed as inhibitors | 12% of 420,000 active | AID 686979; further: nearly all actives have a fitted effect of over 55% in size
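Cell growth measured by CellTiter-Glo luminescence after a minimum 48 h, 37 C compound exposure with 20 nM CPT in Tdp1-knockout DT40 cells stably expressing hTDP1, seeded 400/well; qHTS titration format.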
HT1080 IDH1KD tx = kills HT-1080 cells with IDH1 knockdown; HT-1080 IDH1 knockdown viability, ATP luminescence, 48 h; Potency, µM (titrated, usually from 46.1 µM), for the others: top-dose activity, negative = toxicity, most hits filed as cytotoxic; 2% of 360,000 active;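 further: 0% = DMSO wells and -100% = cell-free medium wells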
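Cytotoxicity counter-line: IDH1KD HT-1080, 48 h, CellTiter-Glo. Curves classed by r2, magnitude and activity.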
TDP1 cell noCPT = qHTS for Inhibitors of human tyrosyl-DNA phosphodiesterase 1 (TDP1): qHTS in cells in absence of CPT | 15% of 420,000 active | Potency, µM (doses to about 46.2 µM), without a hit: at the top dose activity change, negative = growth inhibition, hits mostly inhibitors | DT40 Tdp1-/- hTDP1 cells, no CPT, ATP luminescence, 48 h; further: nearly all actives have a fitted effect of over 55% in size
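Chicken DT40 Tdp1-/- cells stably complemented with human TDP1 were seeded at 400 cells/well with DMSO in place of 20 nM camptothecin. After compound pinning, cells grew at least 48 hr at 37 °C; viability read by CellTiter-Glo luminescence.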
KB-3-1 cytotox = KB-3-1 parental cell cytotoxicity; KB-3-1 viability, CellTiter-Glo ATP luminescence, 72 h; 1.4% of 400,000 active; Potency, µM (highest dose often 46.1 µM), actives largely listed as cytotoxic; further: nearly all actives have a fitted effect of over 60% in size
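KB-3-1 cells, DMEM (no phenol red) + 10% FBS; compound by pin transfer, 72 h, 37 °C. Readout: CellTiter-Glo luminescence after 10 min. Data normalized, curve-fitted.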
* marks the source's active call; other numbers are inactive results; i = inactive; ? = inconclusive; / = no result given. Hits are enriched below; roughly 19% of the tested compounds scored in any of these assays. The call rests on the fitted dose curve; in most records, active means well fitted curve in the direction sought with a large enough effect; inconclusive means small, poorly fitted or top-dose-only effect, or another doubt; inactive means no such curve, though single readings can be large; an effect the other way counts as inactive or inconclusive. Unless noted, on the % scale 0 is the no-effect control and ±100 the full control effect; potency means the concentration at half of the fitted maximal effect.

SMILES	KB-V1 cytotox	HT1080-NT tox	TDP1 cell CPT	HT1080 IDH1KD tx	TDP1 cell noCPT	KB-3-1 cytotox
CCS(=O)(=O)c1ccc2oc(SCC(=O)c3c(N)n(C4CC4)c(=O)[nH]c3=O)nc2c1	?	-1%	-5%	10%	-24%	i
CC(C)NC(=O)C1(C)CCN1CCC(=O)c1ccccc1 (stereo unspecified)	i	16%	13µM*	4%	13µM*	i
CCCn1c(=O)sc2cc(NC(=O)c3ccc(OC)c(Br)c3)ccc21	i	/	?	/	?	23µM*
CC1(C(=O)Nc2ccc(F)cc2F)CCN1C(=O)Cc1ccccc1 (stereo unspecified)	i	20%	-13%	4%	-3%	i
CC(=O)Nc1nonc1-c1nnc(SCC(=O)Nc2ccccc2Cl)n1C	i	/	-4%	/	-25%	i
Cc1ccc2cc3cc(C(=O)N4CCN(c5ccccc5)CC4)oc3nc2c1	/	/	-3%	/	?	/
COc1ccc(C=C2SC(=S)N(CCCN3CCOCC3)C2=O)c(OC)c1	i	7%	?	8%	16µM*	i
Cc1ccc(S(=O)(=O)N2CC3(O)CN(C(=O)OC(C)C)N(C(=O)OC(C)C)CC3(OC(=O)NCc3ccccc3)C2)cc1 (stereo unspecified)	i	-5%	?	-6%	21µM*	i
CCCCCCCCCCCC1N=C(N)NC(CCCO)=C1C(=O)OC (stereo unspecified)	i	-3%	5.8µM*	-3%	3.7µM*	?
O=C(NCCCc1nc2ccccc2n1CCCOc1ccccc1)C1CCCCC1	?	/	11µM*	/	10µM*	i
COc1ccc(N(CCCN2C(=O)c3cccc4cccc(c34)C2=O)C(=O)c2cccc(OC)c2)cc1	i	-1%	13µM*	-16%	10µM*	i
Cc1ccc(Cn2c(=N)n(CC(=O)c3ccc([N+](=O)[O-])cc3)c3ccccc32)cc1	15µM*	-3%	4.6µM*	-13%	2.9µM*	18µM*
CCn1c(=O)c2sccc2n2c(CCC(=O)Nc3ccc(C(C)C)cc3)nnc12	i	/	?	/	23µM*	i
S=C(NCCc1ccccc1)N/N=C/c1ccc(Cl)cc1	i	-3%	?	-22%	?	i
Cn1cc(C(=O)c2ccc(Cl)cc2Cl)cc1C(=O)N/N=C(\N)COc1ccc(F)cc1	?	-30%	?	?	16µM*	?
O=C(CSc1nc(-c2ccco2)nc2cc(=O)[nH]n12)Nc1ccc(F)cc1	i	/	-12%	/	-10%	i
Cc1ccc(CNC(=O)CC[C@H]2O[C@@H](n3cc(C)c(=O)[nH]c3=O)C[C@@H]2O)o1	i	0%	-5%	6%	6%	i
COc1ccc(NCc2cc3ccc(OC)cc3n(CC(=O)Nc3ccc(C)c(C)c3)c2=O)cc1	i	/	/	/	/	i
COc1ccc(CC(=O)Nc2nc(-c3ccc(OC)c(OC)c3)cs2)cc1OC	?	?	?	-29%	21µM*	i
CCOC(=O)c1c(NC(=O)c2cccs2)sc2c1CCCC2	i	26%	0%	9%	-31%	i
COc1ccc(Nc2cc(C(=O)NCCCN(C)C3CCCCC3)c3ccccc3n2)c(OC)c1	i	/	?	/	?	i
CCOC(=O)c1cc2c(C)n(-c3ccc(OCC)cc3)c(C)c2cc(C(=O)OCC)c1=O	?	17%	?	9%	16µM*	i
COc1cccc2sc3cc(NCc4ccc(C)o4)ccc3c(=O)c12	i	-10%	?	0%	-29%	i
COc1cccc(NC(=O)c2sc3nc(C)c(C(=O)Nc4ccc(C)cc4C)c(-c4ccc(Br)cc4)c3c2N)c1	i	/	?	/	-30%	i
CCOc1ccc(S(=O)(=O)N2CCN(c3cc(Cl)ccc3Cl)CC2)c2ccccc12	?	/	/	/	/	i
SMILES	KB-V1 cytotox	HT1080-NT tox	TDP1 cell CPT	HT1080 IDH1KD tx	TDP1 cell noCPT	KB-3-1 cytotox
COc1ccc([C@H]2CC(=O)C=C(c3ccc(OC(F)(F)F)cc3)C2)cc1	?	0%	?	4%	?	i
O=C(Nc1cccc(S(=O)(=O)Nc2ccccc2Cl)c1)c1ccc(Cl)nc1	2.6µM*	-4%	12µM*	-8%	15µM*	5.2µM*
CCOC(=O)C(CC)n1cnc2c(cnn2-c2ccc(Cl)cc2)c1=O (stereo unspecified)	?	-1%	?	-14%	18µM*	i
COc1cc2c(cc1OC)C(=O)CCC2	i	9%	15µM*	9%	16µM*	i
Cc1oc2ccc(O)c(CN3CCCC(C)C3)c2c1C(=O)Nc1ccccc1 (stereo unspecified)	i	/	10µM*	/	16µM*	?
COc1ccc(N2CCN(C(=O)CNS(=O)(=O)c3ccc(C)cc3)CC2)cc1	i	-3%	-1%	-1%	-21%	i
COc1ccc(-c2oc3ncn4nc(Cc5ccccc5)nc4c3c2-c2ccc(OC)cc2)cc1	3.7µM*	10%	-13%	7%	3%	i
COc1ccc(Cn2nc(-c3ccccc3)c(N3CCCCC3)cc2=O)cc1	?	?	?	?	12µM*	i
O=C(Nc1ccc(F)cc1)C(CCc1ccccc1)N1CCN(C(=O)c2ccco2)CC1 (stereo unspecified)	?	-3%	?	-3%	?	i
O=C(COC(=O)c1cc(S(=O)(=O)N2CCCCC2)ccc1N1CCOCC1)c1ccccc1Cl	i	3%	-14%	7%	-28%	i
CCOCCCNC(=O)c1cnc2sc(N3CCCCCC3)nn2c1=O	/	/	2%	/	-18%	/
O=C(CSc1nnc(-c2ccncc2)n1Cc1ccco1)N1c2ccccc2Sc2ccc(Cl)cc21	i	0%	15µM*	0%	-21%	?
CCC(C)(C)n1nnnc1C(c1ccncc1)N1CCC(C)CC1 (stereo unspecified)	i	3%	-17%	1%	-3%	i
